# Potency and affinity values are given separately.
# What was measured:
# [1] = system: Klebsiella pneumoniae; settings: Concentration 20 uM; ASSAY_TEST Inhibition of Bacterial Growth; detection method Absorption (OD600); MEDIA CAMHB; plate type 384well; NBS; CORNING #3640; time 18 hr
# [2] = system: Candida albicans; settings: 20 µM
# [3] = system: Cryptococcus neoformans; settings: Concentration 20 uM; ASSAY_TEST Inhibition of Fungal Growth; detection method Resazurin; Absorption (OD600-OD570); plate type 384well; NBS; CORNING #3640
SMILES,Inhibition [1],Inhibition [2],Inhibition [3]
Cc1ccccc1C(OCCN(C)C)c1ccccc1.Cl (stereo not drawn) [ORPHENADRINE HYDROCHLORIDE],11.73%,1.54%,-6.53%
CCN(CC)CC(=O)Nc1c(C)cccc1C [LIDOCAINE],14.92%,1.15%,-4.85%
O=C(O)COCCN1CCN(C(c2ccccc2)c2ccc(Cl)cc2)CC1 (stereo not drawn) [CETIRIZINE],-1.38%,3.71%,-6.19%
O=C([O-])Cc1ccccc1Nc1c(Cl)cccc1Cl.[Na+] [DICLOFENAC SODIUM],–,5.99%,1.05%
COc1ccc(-c2cc(=O)c3c(OC)c(OC)c(OC)c(OC)c3o2)cc1OC [NOBILETIN],4.76%,7.12%,-2.3%
O=C1CCc2ccc(OCCCCN3CCN(c4cccc(Cl)c4Cl)CC3)cc2N1 [ARIPIPRAZOLE],2.6%,-0.97%,6.93%
Cc1ncc([N+](=O)[O-])n1CCO [METRONIDAZOLE],13.91%,1.89%,-8.47%
CC1CC2C3CCC4=CC(=O)C=CC4(C)[C@@]3(Cl)C(O)CC2(C)C1(O)C(=O)CO (stereo partly drawn),12.23%,3.02%,-2.46%

# Reference: ChEMBL document CHEMBL4513141, “CO-ADD screening of NIH (USA) - Clinical Collection” (2021)
